In PubChem BioAssay one finds composite z-score and z-score data, which are given here for 18 compounds.

In assay [1] the test system is Human papillomavirus type 1a protein E7 (residues 44-93). Kind of assay: small molecules binding HPV E7 44-93 – biochemical, small-molecule microarray, residues 44-93, 635 nm fluorescence, primary screen (AID 1108).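 Further: E7 fragment applied at 1 µg/mL in TBST for 1 h at 4 C; score combines spot fluorescence with its signal to noise ratio.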 The conditions noted are these: fluorescence 635 nm, higher = more signal.
The nature of assay [2]: hepatitis C replication reporter changes, two-sided – Huh7 cells, luciferase reporter, HCV replication inhibitor project, primary screen (AID 1109).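 Further: huh7 hepatoma cells harbouring a luciferase neomycin HCV replicon reporter; luciferase luminescence as measure of HCV replicon replication; test concentration not given here.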 The conditions noted are these: Huh7 HCV replicon luciferase reporter, 48 h; higher = more signal. In general terms: A reporter such as luciferase makes a cellular process visible.
The target in assay [3] is Left-right determination factor 2 (Homo sapiens) (UniProt O00292). The assay can be described thus: small molecules binding LEFTY2 protein – biochemical, small-molecule microarray, 635 nm fluorescence scan, primary screen (AID 1110). The conditions noted are these: higher = more signal.
The target of assay [4] is Calmodulin-1 (Homo sapiens) (UniProt P0DP23). The assay can be described thus: small molecules binding calmodulin-1 with EGTA – biochemical, small-molecule microarray, Cy5-labelled CALM1, profiling panel (AID 1111).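 Further: labelled calmodulin applied in Tris saline Tween buffer holding calcium plus EGTA and DTT.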 The following applies: Cy5-CALM1 binding fluorescence, higher = more signal.
Assay [5] has the same target. The assay can be described thus: small molecules binding Ca-loaded calmodulin-1 – biochemical, small-molecule microarray, Cy5-labelled CALM1, plus calcium, artefact control for SMM control-protein annotation, profiling panel (AID 1112).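 Further: score merges spot fluorescence with signal to noise from triplicate slides.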 The following applies: Cy5-CALM1 binding fluorescence, higher = more signal.
The nature of assay [6]: probe aWnt5a binding to arrayed compounds – biochemical, biotinylated probe, 635/667 nm fluorescence, primary screen (AID 1113).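 Further: score merges 667 nm fluorescence intensity with signal-to-noise per printed feature.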 The conditions noted are these: small-molecule microarray, higher = more signal.
A short description of assay [7]: probe aShh binding to arrayed compounds – biochemical, biotinylated probe, 635/667 nm fluorescence, primary screen (AID 1114).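 Further: probe is biotin-labelled aShh protein from a stem cell growth factor screen; measures binding of labelled protein to compounds printed on the slide; score merges feature fluorescence at 667 nm with signal-to-noise.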 The following applies: small-molecule microarray, higher = more signal.
Assay [8] in a line: probe aNog binding to arrayed compounds – biochemical, biotinylated probe, 635/667 nm fluorescence, primary screen (AID 1115).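 Further: probe is biotinylated aNog protein used at 0.15 µg/mL for 1 h at 4 C; z-score combines 667 nm fluorescence of each spot with its signal to noise.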 The conditions noted are these: small-molecule microarray, higher = more signal.
Assay [9] has as its target Torsin-1A-interacting protein 1 (Homo sapiens) (UniProt Q5JTV8). Kind of assay: compound microarray binding of lysate hLAP1 – cell lysate, small-molecule microarray, COS7 lysate, 635/667 nm fluorescence, primary screen (AID 1116). The following applies: 635 nm fluorescence, higher = more signal.
Assay [10] has as its target Alpha-bungarotoxin (Bungarus multicinctus) (UniProt P60615). The assay can be described thus: compounds binding labelled alpha-BTX control protein – biochemical, small-molecule microarray, Alexa647 label, 635/667 nm fluorescence, artefact control for SMM control protein annotation, profiling panel (AID 1117). The following applies: alpha-BTX-A647 binding fluorescence, higher = more signal.

Chain of Left-right determination factor 2 (Homo sapiens) (O00292 whole entry, looked up): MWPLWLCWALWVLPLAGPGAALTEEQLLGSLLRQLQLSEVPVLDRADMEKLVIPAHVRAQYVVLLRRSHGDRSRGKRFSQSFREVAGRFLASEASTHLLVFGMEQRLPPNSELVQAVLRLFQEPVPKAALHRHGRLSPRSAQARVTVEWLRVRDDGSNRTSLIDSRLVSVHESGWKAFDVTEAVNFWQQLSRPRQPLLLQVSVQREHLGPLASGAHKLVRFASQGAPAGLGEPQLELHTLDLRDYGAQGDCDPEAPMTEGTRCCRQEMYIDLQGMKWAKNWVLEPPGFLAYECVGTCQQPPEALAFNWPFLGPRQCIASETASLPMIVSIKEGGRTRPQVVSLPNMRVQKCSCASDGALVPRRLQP
Chain of Torsin-1A-interacting protein 1 (Homo sapiens) (Q5JTV8 whole entry, looked up): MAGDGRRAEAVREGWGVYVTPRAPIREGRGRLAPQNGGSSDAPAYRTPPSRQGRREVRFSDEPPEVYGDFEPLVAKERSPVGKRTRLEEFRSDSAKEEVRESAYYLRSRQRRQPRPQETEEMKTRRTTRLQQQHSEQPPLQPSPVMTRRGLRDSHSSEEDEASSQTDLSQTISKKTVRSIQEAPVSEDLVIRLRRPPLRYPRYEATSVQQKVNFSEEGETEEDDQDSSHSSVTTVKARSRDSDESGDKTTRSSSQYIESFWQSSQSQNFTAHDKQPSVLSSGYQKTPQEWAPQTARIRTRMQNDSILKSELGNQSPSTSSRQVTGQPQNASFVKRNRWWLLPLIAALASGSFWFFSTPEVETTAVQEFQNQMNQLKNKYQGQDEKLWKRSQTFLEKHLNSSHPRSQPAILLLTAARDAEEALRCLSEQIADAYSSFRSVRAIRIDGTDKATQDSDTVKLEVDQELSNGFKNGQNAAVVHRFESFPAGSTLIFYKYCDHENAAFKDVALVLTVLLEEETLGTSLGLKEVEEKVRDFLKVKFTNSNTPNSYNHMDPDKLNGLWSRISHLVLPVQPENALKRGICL
Chain of Alpha-bungarotoxin (Bungarus multicinctus) (P60615 whole entry, looked up): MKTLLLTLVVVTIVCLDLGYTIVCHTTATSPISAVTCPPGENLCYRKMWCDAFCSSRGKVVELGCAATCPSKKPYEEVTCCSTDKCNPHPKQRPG

Consider `CC(C)CON=C1C[C@@H](O)[C@@H](O)[C@@H]2[C@@H]3C(=O)N(Cc4ccc5c(c4)OCO5)C(=O)[C@@H]3CC[C@H]12`, for which the composite z-score in assay [1] is 1.33; in assay [3], 0.375; in assay [4], -0.382; in [5], -0.576; in [6], 0.0044; in assay [7] it was -0.291. Further, the values for the composite z-score in assay [8], in [9] and in assay [10] were -0.467, 0.54 and 0.411, respectively. Also, the z-score in assay [2] was -1.24.

`COc1cccc([C@H]2Oc3ccc(OC)cc3C(=NO[C@H](C)c3cn([C@H](CO)Cc4ccccc4)nn3)[C@@H]2O)c1`: the composite z-score in assay [1] is -0.995; in assay [3], 0.323; in assay [4], -1.57; in assay [5] it was -0.45; in [6], -0.175; in [7], -0.229. Moreover, the values for the composite z-score in assay [8], in assay [9] and in [10] were -0.141, 0.169 and -0.689, respectively. The compound also displayed a z-score in assay [2] of -1.74.

Consider `CCOC(=O)C1=NO[C@@]2(C=C(Br)C3(OCCCO3)[C@H]3O[C@H]32)C1`, for which the composite z-score is 0.339 in assay [1]; 1.13 in assay [3]; -2.14 in assay [4]; -2.64 in assay [5]; -0.138 in assay [6]; 0.0952 in assay [7]. For the same compound, the composite z-score was -0.452 in [8], -0.143 in [9] and 2.04 in assay [10]. The compound further gave a z-score in assay [2] of -0.154.

Turning to `C[n+]1ccc(-c2ccc(CO)cc2)cc1`, the composite z-score was -1.04 in assay [1]; 0.616 in assay [3]; 0.468 in assay [4]; 0.607 in assay [5]; -0.117 in assay [6]; -0.0709 in assay [7]. Moreover, the values for the composite z-score in [8], in assay [9] and in assay [10] were -0.329, 0.724 and 3.86, respectively. The z-score in assay [2] was -0.0613.

As for `CO[C@@H]1COC(=O)[C@@H](C)NC(=O)CC=C[C@@H](C)[C@H](NS(=O)(=O)c2ccc(C)cc2)COC(=O)[C@H](C)NC(=O)CC=C[C@H]1C`, the composite z-score in assay [1] is -0.0926; in [3], 0.765; in assay [4] it was -1.74; in assay [5], -1.94; in [6] it was -0.0045; in [7], -0.0709. In addition, the composite z-score was -0.433 in assay [8], 0.392 in assay [9] and -0.744 in assay [10]. Moreover, the z-score in assay [2] came to 0.0975.

Consider `CCOC(=O)[C@H](CC(C)C)NC(=O)CCC1CC(OC(=O)NCc2ccc3c(c2)OCO3)CC2(CCCC(COC(=O)NCCCN3CCCC3=O)O2)O1` (stereo not given in full), for which the composite z-score in assay [1] was 1.26; in assay [3], 0.563; in assay [4] it was 0.542; in [5], -0.348; in assay [6], -0.0519; in assay [7], -0.0073. The figures for the composite z-score in assay [8], in assay [9] and in [10] were -0.158, 0.0469 and 0.758, respectively. In addition, the z-score in [2] is -0.584.

As to `CCCCC#C[C@@H]1C=C[C@H](OC(C)=O)[C@@H](COC(C)=O)O1`, the composite z-score is 0.713 in assay [1]; 0.579 in [3]; 0.349 in assay [4]; -0.0635 in assay [5]; -0.118 in [6]; -0.221 in [7]. Also, the results for the composite z-score in [8], in assay [9] and in assay [10] were -0.285, 0.339 and 0.217, respectively. The z-score in [2] is -2.47.

Consider `CO[C@H]1COC(=O)CCC[C@@H](C)[C@H](OC)COC(=O)[C@@H]2CCCN2C(=O)CC=C[C@@H]1C`, for which the composite z-score in [1] was -1.68; in [3], 1.18; in [4] it was -0.984; in assay [5] it was -1.72; in assay [6], -0.236; in assay [7], -0.0533. Further, the composite z-score was -0.0553 in [8], 1.09 in [9] and 0.199 in assay [10]. This compound also gave a z-score in assay [2] of -2.06.

On to `CON=C[C@@H](NS(=O)(=O)c1ccc(C)cc1)[C@H](C)C=CCC(=O)OC`, for which the composite z-score in assay [1] is -0.933; in assay [3], 0.532; in [4], -0.654; in [5] it was -1.31; in assay [6], -0.128; in assay [7], 0.0756. Moreover, the composite z-score is -0.425 in assay [8], 0.22 in assay [9] and -0.0634 in assay [10]. In assay [2], this compound displayed a z-score of 0.604.

For the compound `Cn1c(=O)n2n(c1=O)[C@H]1[C@H](O)[C@@H]3O[C@@H]3C(=NOCc3ccccc3)[C@H]1CC2`, the composite z-score in [1] is 0.729; in [3] it was -0.0238; in assay [4] it was -0.17; in assay [5], 0.33; in assay [6], -0.232; in assay [7], -0.0339. Moreover, the composite z-score in assay [8] was -0.0524; in assay [9] it was -0.0588; in assay [10], 0.0868. This compound also had a z-score in assay [2] of -1.28.

`CC(=O)Nc1ccc([C@@H]2N[C@H](C(=O)O)CC[C@H]2C)cc1`: the composite z-score in assay [1] was -0.0931; in assay [3], 0.523; in assay [4], -0.105; in assay [5], -0.635; in [6], -0.0203; in assay [7], -0.226. The figures for the composite z-score in [8], in assay [9] and in assay [10] were -0.213, 0.14 and 0.273, respectively. Also, the z-score in [2] came to 1.1.

Consider `CC(C)CON=C1C[C@@H](O)[C@@H](O)[C@@H]2[C@@H]3C(=O)N(c4ccc(F)cc4F)C(=O)[C@@H]3CC[C@H]12`, for which the composite z-score in assay [1] was 1.38; in [3], 0.923; in assay [4] it was 0.0597; in assay [5] it was -0.809; in [6] it was -0.0735; in assay [7], -0.0169. In addition, the composite z-score in [8] was determined as 0.106; in assay [9], 0.272; in assay [10] it was 0.198. Moreover, in [2], the z-score was -0.666.

Regarding `CCN1C(=O)[C@@H]2[C@H]3C(=CC[C@@H]2C1=O)C1(OCCCO1)[C@H]1O[C@H]1[C@H]3O`, the composite z-score in [1] was 1.38; in assay [3], 0.352; in [4], 0.669; in [5], -0.536; in [6], 0.0293; in [7] it was -0.304. Further, the figures for the composite z-score in assay [8], in [9] and in assay [10] were 0.194, 1.27 and 0.857, respectively. Moreover, in assay [2], the z-score was -4.67.

On to `O=C1[C@H]2[C@H]3[C@H](O)[C@H](O)CC(=NOC[C@@H](O)COCc4ccco4)[C@H]3CC[C@H]2C(=O)N1Cc1ccccc1`, for which the composite z-score was -1.01 in assay [1]; 0.665 in assay [3]; -0.684 in assay [4]; -1.22 in assay [5]; -0.18 in assay [6]; -0.27 in [7]. Further, the values for the composite z-score in assay [8], in assay [9] and in assay [10] were 0.0444, -0.193 and -0.309, respectively. The compound further registered a z-score in [2] of -0.523.

Regarding `CCOC(=O)NN=C1C[C@@H](O)[C@@H](O)[C@@H]2[C@@H]3C(=O)N(c4cccc(Oc5ccccc5)c4)C(=O)[C@@H]3CC[C@@H]12`, the composite z-score was -0.269 in assay [1]; 0.144 in assay [3]; -0.0069 in [4]; -0.434 in assay [5]; -0.0165 in assay [6]; -0.32 in assay [7]. In addition, the composite z-score in [8] was -0.444; in [9] it was -0.127; in assay [10], 1.32. The compound also gave a z-score in [2] of -0.912.

For `CCN1C(=O)[C@H]2[C@H]3[C@H](O)[C@H](O)CC(=NOCC(C)C)[C@@H]3CC[C@H]2C1=O`, the composite z-score is 1.33 in assay [1]; 0.32 in assay [3]; -0.39 in assay [4]; -0.682 in assay [5]; -0.096 in assay [6]; -0.0709 in assay [7]. The values for the composite z-score in assay [8], in assay [9] and in [10] were -0.255, 0.317 and 0.13, respectively. This compound displayed a z-score in [2] of -0.0305.

As to `CSCC[C@@H]1NC(=O)CC=C[C@@H](C)COC(=O)[C@@H](C)COC1=O`, the composite z-score in assay [1] is -2.17; in assay [3] it was 0.294; in assay [4], -1.31; in [5] it was -1.61; in [6] it was -0.197; in [7], -0.366. For the same compound, the results for the composite z-score in assay [8], in [9] and in [10] were -0.15, 0.574 and -2.23, respectively. In [2], this compound yielded a z-score of 0.371.

In the case of `C#CCCCON=C1C[C@@H](O)[C@@H](O)[C@@H]2[C@@H]3C(=O)N(c4ccc(F)cc4F)C(=O)[C@@H]3CC[C@H]12`, the composite z-score in assay [1] was 0.299; in assay [3], 0.358; in assay [4], -0.353; in assay [5], -0.693; in assay [6], -0.006; in [7], -0.0533. For the same compound, the composite z-score in assay [8] is -0.21; in assay [9] it was -0.0188; in assay [10], 0.239. The same compound came in with a z-score in [2] of 0.0534.
